The list is not random: actives were taken first. Their share in the collection is about 8.8%.
Lamin A splicing: modulators of lamin A splicing | hit rate 0.01% among 200,000 | AID 1487 | HeLa LMNA splicing GFP/RFP minigene ratio, 48 h | Potency, µM (highest dose often 46.1 µM), for inactives: at the highest dose ratio change, negative = inhibition, usual class: inhibitors; active means well fitted inhibition curve with a large enough effect in the signal ratio, with a control signal flat, not every such curve was filed as active; inconclusive means small, poorly fitted or top-dose-only effect, or effect the other way, or a change in a side signal; the % refers to the signal ratio; further: on the % scale 0 is the no-effect control and ±100 the full control effect
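S3 HeLa cells stably expressing lamin A-EGFP splicing minigene plus DsRed2, 600 cells/well, 48 h compound exposure at 37C. Laser-scanning cytometry; analysed as GFP (500-530 nm)/RFP (575-640 nm) total intensity ratio; 0.5% DMSO vehicle.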
HPGD inh: inhibitors of human 15-hydroxyprostaglandin dehydrogenase (HPGD); P15428; purified HPGD, NADH fluorescence kinetic, PGE2 substrate; Potency, µM, for inactives: at the highest dose activity change, negative = inhibition, most hits filed as inhibitors; hit rate 4.3% among 150,000; AID 894; active means well fitted inhibition curve with a large enough effect, not every such curve was filed as active; inconclusive means small, poorly fitted or top-dose-only effect, or another doubt; inactive means no such curve, though single readings can be large or run the other way; further: on the % scale 0 is the no-effect control and ±100 the full control effect
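20 nM HPGD preincubated 15 min at room temperature with compound in 50 mM Tris-HCl pH 8, 0.01% Tween 20. Started with 1 mM NAD+ and 30 uM prostaglandin E2; NADH fluorescence (360/450 nm) read 5 times over 30-s intervals, last minus first.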
HTT ATP protect: protects HTT-Q103 PC12 cells, measured by ATP | PC12 HTT-Q103 induced, cytoprotection, ATP luminescence, 40 h | Potency, µM (doses to about 56.4 µM), for the others: cytoprotection (ATP increase), hits mostly activators | hit rate 0.14% among 230,000; further: % of control where 0% means no effect; nearly all actives have a fitted effect of over 45% in size
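Cells were plated at 1500 per well in phenol red-free DMEM with 5% equine and 5% calf serum. Tebufenozide (100 nM final) and compounds were added, then ATPlite reagent, and luminescence was read.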
ALDH1A1 inh: ALDH1A1 (human) enzyme inhibition; hit rate 7.3% among 220,000; P00352; Potency, µM (highest dose often 75.3 µM), without a hit: at the top dose activity, negative = inhibition, hits mostly inhibitors; Purified ALDH1A1, NADH fluorescence, propionaldehyde substrate; active means well fitted inhibition curve with a large enough effect, not every such curve was filed as active; inconclusive means small, poorly fitted or top-dose-only effect, or another doubt; inactive means no such curve, though single readings can be large or run the other way;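 further: plate controls were no enzyme wells and a reference inhibitor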
Target sequence (P00352 whole entry, looked up): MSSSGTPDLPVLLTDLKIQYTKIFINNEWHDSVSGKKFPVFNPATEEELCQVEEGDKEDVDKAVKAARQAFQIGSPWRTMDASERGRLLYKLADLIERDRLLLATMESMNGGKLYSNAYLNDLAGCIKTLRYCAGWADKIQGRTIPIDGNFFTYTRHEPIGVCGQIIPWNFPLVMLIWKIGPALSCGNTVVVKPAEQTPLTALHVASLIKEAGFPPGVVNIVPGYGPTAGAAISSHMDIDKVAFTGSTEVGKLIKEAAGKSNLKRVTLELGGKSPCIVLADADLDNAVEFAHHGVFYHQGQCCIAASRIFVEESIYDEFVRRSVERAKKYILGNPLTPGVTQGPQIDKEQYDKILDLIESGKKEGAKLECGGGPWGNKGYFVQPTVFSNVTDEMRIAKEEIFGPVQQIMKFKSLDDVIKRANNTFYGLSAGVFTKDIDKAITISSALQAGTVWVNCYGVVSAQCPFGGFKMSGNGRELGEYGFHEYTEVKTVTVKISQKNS
HTT aggregate: inhibitors of mutant huntingtin aggregate formation in PC12 cells. PC12 HttQ103-GFP aggregates, Acumen cytometry, 40 h. Potency, µM (titrated, usually from 46.1 µM), inactives show at the highest dose activity change, negative = inhibition, hits mostly inhibitors. hit rate 1.1% among 220,000. AID 1688; further: on the % scale 0 is the no-effect control and ±100 the full control effect; nearly all actives have a fitted effect of over 60% in size
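Read-out: GFP aggregate count by laser scanning cytometer (488 nm excitation, 500-530 nm emission, 1–25 µm objects >6 SD above background). Cells: PC12, inducible HTTex1-Q103-GFP, 100 nM tebufenozide; compounds titrated.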
The depositor's hits bear a star; u = inconclusive; x = no result given; [ ] = dose if it differs, or a comment. Unless noted, the call rests on the fitted dose curve; in most records, active means well fitted curve in the direction sought with a large enough effect; inconclusive means small, poorly fitted or top-dose-only effect, or another doubt; inactive means no such curve, though single readings can be large; an effect the other way counts as inactive or inconclusive. Potency means the concentration at half of the fitted maximal effect.

SMILES	Lamin A splicing	HPGD inh	HTT ATP protect	ALDH1A1 inh	HTT aggregate
CC(C)C(=O)NC(=S)N(Cc1ccccc1)Cc1ccccc1	-2%	-13%	24%[10 µM]	-11%	0%
COc1cc2c(cc1NC(=O)c1cccnc1)CCCC2	6%	-2%	-3%	28µM*	4%
CC(C)c1cccc2c([Si](C)(C)C)c3c(nc12)-c1cccc(=O)n1C3	x	u	-161%	u	x
Cc1ccc(C(=O)c2oc3ccccc3c2NC(=O)c2cc(-c3ccccc3)on2)cc1	11%[46 µM]	x	x	x	x
CCOc1cc(/C=C2\SC(=O)N(CC(=O)Nc3ccccc3F)C2=O)cc([N+](=O)[O-])c1O	24%[46 µM]	x	-1%[10 µM]	u	23%[9.22 µM]
COc1ccc(Oc2ccc(/C=C/C(=O)c3ccc(O)cc3)cc2[N+](=O)[O-])cc1	u	-23%	x	u	13µM*
CCOc1ccc(N/C(=C(/C(Cl)=C(Cl)Cl)[N+](=O)[O-])n2cncn2)cc1	-3%	u	-14%	u	4%[9.22 µM]
CCOc1ccc(C(C)=O)cc1CSc1nnc(-c2cccs2)n1CC1CCCO1 (configuration not stated)	2%	-10%	-32%	8.9µM*	5%
COc1ccc(OC)c(C2/C(=C(/O)c3cnn(-c4ccccc4)c3C)C(=O)C(=O)N2CCN(C)C)c1 (configuration not stated)	u	-18%	-14%	-15%	10µM*
Cc1[nH]c2ccccc2c1/C=N/n1cnnc1	3%	-13%	-14%[10 µM]	10%	-6%
CCOc1cc(OCC)cc(C(=O)NC(=S)Nc2cccc(C(F)(F)F)c2)c1	6%	-27%	4%	3.5µM*	13%
C=CCOC(=O)C1(C(NC(=O)OC)c2ccccc2)C(=O)Cc2ccccc21 (configuration not stated)	x	-9%	u	4.5µM*	x
CSc1nc2ccc(S(=O)(=O)NC3CCCCC3)cc2s1	u	16µM*	3%	u	u
O=C(NC(=S)NC(=O)c1ccccc1F)c1ccccc1F	-2%	13µM*	31%[10 µM]	2µM*	-7%
Cc1cccc(NC(=O)CN2C(=O)CCn3nc(-c4cccn4C)cc32)c1C	-10%[46 µM]	x	x	x	x
O=c1c(Cc2ccccc2)c(O)ccn1Cc1ccc2c(c1)OCO2	-5%[46 µM]	x	-52%	2.2µM*	-2%
Cc1noc(C)c1-c1ccc2ncnc(N3CCN(C)CC3)c2c1	7.1µM*	x	-47%	u	x
Cc1nc(NS(=O)(=O)c2ccc(Br)cc2)c2c3c(sc2n1)CCC3	5%	-9%	-61%	13µM*	u
O=C(O)CSC1=NCCN1	x	-6%	3%[10 µM]	20%[13.5 µM]	x
Cc1c(N=C2NN=C(c3ccc(Cl)cc3)CS2)c(=O)n(-c2ccccc2)n1C	10%[46 µM]	x	-8%	18µM*	5%
O=C(Cn1cccc1)NC1CCCCCC1	6%	14µM*	11%	-2%	0%
CC(=O)N1CCC2(CC1)CN(c1ccccn1)C2	x	u	-13%	u	x
CCC(C)NC(=O)c1ccccc1NC(=O)CN1C(=O)c2ccccc2S1(=O)=O (configuration not stated)	0%	-9%	5%[10 µM]	-5%	9%
COc1ccc(-n2c(NN)nc3sc4c(c3c2=O)CCCC4)cc1	u	x	x	u	-19%
Cc1ccc(NC(=S)NCC(C)CSc2ccc(Cl)cc2)cc1 (configuration not stated)	u	x	-167%	u	25µM*
SMILES	Lamin A splicing	HPGD inh	HTT ATP protect	ALDH1A1 inh	HTT aggregate
COc1c(/C=N/NC(=O)c2ccncc2)c(CCN(C)C(C)=O)cc2c1OCO2	x	x	21%[10 µM]	x	-7%[9.22 µM]
O=C(CN1CCN(Cc2ccccc2F)C1=O)NCc1cccnc1	0%	-6%	-3%[10 µM]	3%	11%
O=C(CN1CCN(C(c2ccccc2)c2ccccc2)CC1)Nc1ccc(N2CCOCC2)cc1	-3%[46 µM]	x	-14%	-5%	1%
Cc1cc(C(F)(F)F)n(-c2nc(C(=O)N/N=C/c3ccc(F)cc3)cs2)n1	u	28µM*	-54%	u	u
O=C(NCc1ccccc1Cl)C1CCN(C(=O)N2CCOc3ccccc32)CC1	6%[46 µM]	x	x	x	x
COc1ccc2[nH]cc(CCNc3cc(-c4ccccc4Cl)ncn3)c2c1	u	x	-20%	-15%	x
Cc1ccc(/C=C2\C(=O)ON=C2c2ccccc2)o1	u	x	8%[10 µM]	u	3%[9.22 µM]
CC(CSc1nnnn1-c1ccccc1)Cn1c(N2CCN(C)CC2)nc2c1c(=O)[nH]c(=O)n2C (configuration not stated)	u	x	-14%	20µM*	2%
Nc1scc2c(C(=O)N/N=C/c3ccc(Cl)cc3)nn(-c3ccccc3)c(=O)c12	-8%	14µM*	u	10µM*	7%
O=C(O/N=C\c1ccc(N2CCOCC2)c([N+](=O)[O-])c1)c1ccccc1Cl	6%	-15%	1%	1.6µM*	8%
Cc1ccc(-n2c(C)cc(C(=O)COC(=O)C3=NNC(=O)CC3)c2C)cc1	-4%	0%	-8%	15%	-29%
COc1ccc(CCNS(=O)(=O)c2ccc(F)c(C(=O)Nc3ccc(Cl)cc3)c2)cc1OC	-25%[46 µM]	x	x	x	x
CCCCCCCCCCS(=O)(=O)N/N=C/c1ccc(O)cc1	u	-25%	16%[10 µM]	13µM*	15%
Cc1ccc(C(=O)N2CCN(Cc3ccc4c(c3)OCO4)CC2)cc1[N+](=O)[O-]	x	x	0%	13µM*	14%
COCCn1c(=O)c(-c2ccc(Cl)cc2)nc2cnc(OC)nc21	x	-27%	0%	u	x
CC1CCCCN1S(=O)(=O)c1cnc(Cl)c(Br)c1 (configuration not stated)	13%	-22%	x	2.5µM*	u
Cc1ccccc1-c1nnc(SCc2ccccc2)o1	9%	22µM*	3%	5%	5%
COC(=O)COC(=O)c1ccc(-n2nnnc2SC)cc1	9%	-27%	-7%[0.074 µM]	u	-4%
CC(NC(=O)COC(=O)Cc1ccsc1)C1CC2CCC1C2 (configuration not stated)	7%	28µM*	-7%	-2%	11%
COc1ccc(NC(=O)c2ccc(-c3ccc([N+](=O)[O-])cc3)o2)cc1	u	x	-46%	2.2µM*	19%
CCCCC/C=C\C/C=C\C/C=C\CCCCC(=O)NCCCC(=O)O	x	0%	-6%	-1%	x
